# Vaccinia Venus: vaccinia inhibition (Venus reporter); Vaccinia virus Venus reporter expression, fluorescence; Potency, µM (doses to about 36.5 µM), for inactives: top-dose activity change, negative = inhibition, actives largely listed as inhibitors; 330,000 compounds, 0.46% hits; AID 720580; calls by dose curve; tested in A549 cells; further: potency means the concentration at half of the fitted maximal effect; nearly all actives have a fitted effect of over 30% in size
# Marburg entry inh: Marburg virus entry inhibition; Marburg virus pseudotyped entry inhibition, cell reporter; Potency, µM (series often up to 37.8 µM), without a hit: at the top dose activity change, negative = inhibition, hits mostly inhibitors; 300,000 compounds, 1.8% hits; AID 540276; calls by dose curve; tested in HEK293 cells; further: potency means the concentration at half of the fitted maximal effect
# Lassa entry inh: blocks Lassa virus binding to or entry into cells. AID 540256. Potency, µM (series often up to 37.9 µM), for inactives: at the top dose activity change, negative = inhibition, hits mostly inhibitors. 300,000 compounds, 1.2% hits. Lassa virus pseudotype entry inhibition, cell reporter; calls by dose curve; tested in HEK293 cells; further: potency means the concentration at half of the fitted maximal effect; nearly all actives have a fitted effect of over 50% in size
# FMDV antiviral: foot and mouth disease virus antiviral activity | FMDV antiviral cell-based qHTS | Potency, µM (highest dose often 57.9 µM), inactives show at the top dose activity change, negative = inhibition, hits mostly inhibitors | 410,000 compounds, 1.2% hits | AID 1159524; calls by dose curve; tested in HEK293T cells; further: read-out not given here; potency means the concentration at half of the fitted maximal effect; nearly all actives have a fitted effect of over 45% in size
# Vaccinia mCherry: vaccinia inhibition (mCherry reporter); AID 720579; Vaccinia virus mCherry reporter infection, fluorescence; 310,000 compounds, 0.63% hits; Potency, µM (highest dose often 36.5 µM), for the others: at the top dose activity change, negative = inhibition, usual class: inhibitors; calls by dose curve; tested in A549 cells; further: potency means the concentration at half of the fitted maximal effect; nearly all actives have a fitted effect of over 35% in size
# HCMV antiviral: inhibitors of human cytomegalovirus; HFF cells, HCMV-luciferase reporter, 72 h; stronger effect = lower value; activity change, negative = inhibition, % at 57.5 µM; 410,000 compounds, 4.5% hits; AID 1259415; in the data active means activity change below about -60%; inconclusive means no clear call, values can overlap the other calls; inactive means above about -39%
#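 Steps: HFFs plated, 16 h 37C; compounds added; HCMV-luciferase added to MOI 1 PFU/cell; 72 h 37C; OneGlo reagent, 5 min room temperature; luminescence read, normalized to controls.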
# Numbers without * were called inactive; i = inactive; u = inconclusive; x = no result shown; [ ] = dose if it differs, or a comment. In the library only some 6.5% were active in any assay of this set; here they are far more common. On the % scale 0 is the no-effect control and ±100 the full control effect.
SMILES,Vaccinia Venus,Marburg entry inh,Lassa entry inh,FMDV antiviral,Vaccinia mCherry,HCMV antiviral
COc1ccc(-n2nc(C)c3c(C(F)(F)F)cc(-c4cccnc4)nc32)cc1,-7%,2%[46.1 µM],-5%[46.1 µM],-8%,-15%,-73*
CN(C)CCNC(=O)COc1ccc(C23CC4CC(CC(C4)C2)C3)cc1,u,4µM*,u,-28%,-9%,-68*
CC/C(CC(c1ccccc1)c1c(O)c2ccccc2oc1=O)=N\NC(N)=S (centres undefined),u,u,5%,29%,14µM*,-6
C[C@H]1CN([C@@H](C)CO)S(=O)(=O)c2ccc(C#CC3CC3)cc2O[C@H]1CN(C)C(=O)c1cccnc1,-9%,x,x,19%,-12%,-34
O=C(N/N=C/c1ccc[nH]1)c1ccc([N+](=O)[O-])cc1,-8%,u,18%,19%,-23%,53
Cc1ccc2c(c1)C(O)(C1C(=O)N(C)c3ccccc31)C(=O)N2Cc1ccccc1 (centres undefined),x,x,x,x,x,-17
O=C(Cc1ccsc1)Nc1ccc(S(=O)(=O)C(F)F)cc1,u,-23%[46.1 µM],u,17%,10µM*,25
O=c1c(S(=O)(=O)c2ccccc2)cn(Cc2ccccc2)c2cc(N3CCCC3)c(F)cc12,2%,x,23%[46.1 µM],1%,0%,4
C[C@H]1CC[C@H]2C(=O)N(Cc3ccccc3)C[C@@H](O)CN2[C@H]1c1ccc(Br)cc1,x,-33%[14.2 µM],x,x,x,x
CC1CCCCN1C(=O)c1ccc(C(=O)c2ccccc2)cc1 (centres undefined),x,x,x,5%,x,16
COc1cc(C2CC(=O)N(Cc3ccc(F)cc3)c3ccccc3S2)cc(OC)c1OC (centres undefined),-23%,u,x,14µM*,-27%,-82*
O=C(CSc1n[nH]c(-c2ccccn2)n1)Nc1ccc(Cl)cc1,-26%,u,u,-16%,7.9µM*,-96*
CC(NC(=S)Nc1ccc(F)cc1)c1ccccc1 (centres undefined),-12%,-1%,0%,-2%,-4%,u
Cc1cccc(N2CCN(C(=O)CN3C(=O)COc4ccc(S(=O)(=O)N5CCCCCC5)cc43)CC2)c1C,-18%,1%[46.1 µM],6%[46.1 µM],-22%,-15%,-73*
Cc1ccc(-c2ccccc2[C@@H]2C[C@H]3CN(C)C(=O)[C@]34CCCN24)o1,-12%,8%[46.1 µM],-14%,-11%,-19%,40
CN1CCN(S(=O)(=O)c2ccc(NC(=O)c3ccccc3F)cc2)CC1,x,x,x,5%,x,2
O=C(c1cncs1)N(Cc1cc2cc3c(cc2nc1N1CCOCC1)CCC3)CC1CCCO1 (centres undefined),-2%,x,x,11%,-7%,x
CC(C)(C)N(Cc1ccc2c(c1)OCO2)C(=O)/C=C\S(=O)c1ccccc1 (centres undefined),14µM*,u,u,-22%,8.9µM*,-29
O=C(Nc1ccc(F)cc1)C1CCN(c2ncnc3c2nc2n3CCCCC2)CC1,x,x,x,-9%,x,-9
CCN(CCn1cccn1)C(=O)c1cc(COc2cc(C)ccc2C)on1,-14%,u,u,16%,-1%,75
COc1ccccc1Cn1c(=S)[nH]c2ccc(Br)cc2c1=O,-13%,1%[46.1 µM],-1%[46.1 µM],-4%,i,-86*
Cc1ccc(-c2cc(C(=O)Nc3sc4c(c3C(=O)NCc3ccco3)CCC4)[nH]n2)c(O)c1,x,1%,4%,25µM*,x,-7
CCOC(=O)c1cnc2ccccc2c1Nc1cccc(OC)c1,-7%,x,-18%[46.1 µM],-17%,-14%,2
CN(C)c1ccc2cc3c(c(S(=O)(=O)c4ccccc4)c2c1)CCC3,x,x,x,x,x,-10
CCOC(=O)c1sc(Nc2ccccc2Cl)nc1C,x,x,x,52%,x,64
SMILES,Vaccinia Venus,Marburg entry inh,Lassa entry inh,FMDV antiviral,Vaccinia mCherry,HCMV antiviral
COc1cc(C)c(Cl)cc1S(=O)(=O)n1ccnc1C,-16%,13%,1%,x,-19%,-16
Cc1c(Nc2cc(Cl)c3nonc3c2[N+](=O)[O-])c(=O)n(-c2ccccc2)n1C,28µM*,u,u,14µM*,u,89
CC(C)(C)OC(=O)N1CCC(c2c(C(=O)NCCN3CCC(Cc4ccccc4)CC3)cnn2-c2ccc(F)cc2)CC1,u,x,u,-12%,u,-106*
Cc1ccc(SC2=C(Sc3ccc(C)cc3)C(=O)c3ccccc3C2=O)cc1,6%,2%[46.1 µM],11%[46.1 µM],25µM*,-6%,9
CCOc1ccc(CCNC(=O)COC(=O)c2cc(OC)c(OC)cc2[N+](=O)[O-])cc1OCC,-15%,2%,12%,-17%,i,-5
Cc1ccc(N(CC(=O)NCc2ccc(F)cc2)C(=O)CCC(=O)Nc2ccccn2)cc1C,-21%,u,1.4µM*,-17%,-26%,-7
Cc1ccc(S(=O)(=O)N2C[C@H]3n4c(=O)ccc(=O)n4C[C@H](OC(=O)NCC4CCCCC4)[C@@]3(O)C2)cc1,u,x,x,32µM*,u,-102*
COCCNC(=O)C1(C)CCCN(Cc2cc(C)ccc2C)C1 (centres undefined),-3%,x,x,-16%,-7%,-17
Cc1ccc2nc(SCC(=O)N3CCOc4ccc(CN5C[C@@H](C)O[C@@H](C)C5)cc4C3)[nH]c2c1,-3%,x,x,-3%,-13%,x
CC(=O)Nc1ccc(NC(=O)C(C)OC(=O)c2ccc(S(=O)(=O)N3CCCCCC3)cc2)cc1 (centres undefined),0%,u,u,2%,i,-72*
COC(=O)C1=C(c2ccc(OCc3ccccc3)cc2)C[C@@H]2CC[C@H]1N2C(=O)NCc1cccc(OC)c1,u,x,x,-6%,u,-67*
O=C(NC1CCN(Cc2ccccc2)CC1)c1ccc2c(c1)[nH]c(=O)n2Cc1ccc(F)cc1,u,2.8µM*,u,u,u,-86*
CCc1c(C)sc(NC(=O)C2CC2c2ccccc2)c1C(N)=O (centres undefined),x,3.3µM*,2.9µM*,9%,x,u
CCCNC(=O)C1(C)CCCN(C(=O)c2ccc(OC(F)F)cc2)C1 (centres undefined),-19%,x,x,-12%,-6%,-6
C=CCN=C(C)C1=C(O)CCC1=O,-10%,10%,u,3%,x,24
Cn1cccc1C(=O)Nc1nc(-c2ccccn2)cs1,x,u,u,-16%,x,-88*
O=C(NCc1csc2ccccc12)Nc1cc(Cl)cc(Cl)c1,-17%,u,-19%,u,-28%,-62*
Cc1c(C(=O)N2CCN(Cc3ccc4c(c3)OCO4)CC2)sc2ncnc(N3CCN(c4ccccc4F)CC3)c12,x,x,x,28µM*,x,-76*
